Assay outcomes (PubChem BioAssay)
PKM2 activator: PKM2 (human) enzyme activation; actives 0.34% (n = 260,000); purified PKM2, Kinase-Glo ATP luminescence, activation; response scale: 0% is enzyme alone, no compound; Potency, µM (titrated, usually from 57.5 µM), hits mostly activators; P14618; further: nearly all actives have a fitted effect of over 55% in size
Target sequence (P14618 whole entry, looked up): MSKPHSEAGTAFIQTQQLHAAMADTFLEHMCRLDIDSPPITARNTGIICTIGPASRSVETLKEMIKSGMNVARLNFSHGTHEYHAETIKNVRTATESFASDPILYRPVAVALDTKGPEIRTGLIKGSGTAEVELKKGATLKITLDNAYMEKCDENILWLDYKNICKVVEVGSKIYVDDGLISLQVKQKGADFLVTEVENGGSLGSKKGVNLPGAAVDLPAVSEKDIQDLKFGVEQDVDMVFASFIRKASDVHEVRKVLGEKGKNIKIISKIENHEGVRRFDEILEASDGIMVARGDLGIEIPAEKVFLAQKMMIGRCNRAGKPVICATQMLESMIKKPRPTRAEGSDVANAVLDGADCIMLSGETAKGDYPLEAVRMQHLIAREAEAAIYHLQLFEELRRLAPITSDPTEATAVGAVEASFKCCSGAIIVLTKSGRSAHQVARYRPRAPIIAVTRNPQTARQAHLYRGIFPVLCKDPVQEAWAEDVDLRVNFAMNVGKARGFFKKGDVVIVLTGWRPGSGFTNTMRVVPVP
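Kinase-Glo luminescence reports ATP generated from ADP (0.1 mM) and PEP (0.5 mM) by purified hPK-M2 after 1 h at room temperature, pH 7.2 imidazole buffer; intermediate enzyme activity allows detecting inhibitors and activators.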
BRCA1 expr up: increases BRCA1 expression | MCF7-BRCA1-FFLuc reporter, luminescence, 48 h; response scale: scaled: vehicle 0%, 10 µM genistein 100% | AID 624202 | Potency, µM (series often up to 46.1 µM), actives largely listed as activators | actives 1.1% (n = 380,000); further: nearly all actives have a fitted effect of over 80% in size
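Compounds are tested at multiple concentrations on MCF7 BRCA1-luciferase reporter cells seeded at 2000 per well; after 48 h, a single luminescence end-point is taken and curves fitted to the normalized data.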
Integrin act MD: integrin-mediated muscular dystrophy alleviation activation | actives 0.064% (n = 350,000) | Potency, µM (highest dose often 38.3 µM), hits mostly activators | alpha7betagal myoblasts, beta-gal FDG fluorescence, 48 h; further: nearly all actives have a fitted effect of over 60% in size
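Alpha7betagal+/- myoblasts (passage 13) were plated 16-24 hr, then exposed to compounds (1:260 dilution of DMSO stock) for 48 hours at 37C. After MPER lysis, β-galactosidase reporter activity was read as FDG fluorescence (ex 480/em 540) after 30 minutes.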
Apoferritin bind: binds horse apoferritin like a general anesthetic. actives 0.074% (n = 350,000). AID 485281. Potency, µM (series often up to 77.5 µM), most hits filed as inhibitors. apoferritin/1-aminoanthracene competitive binding, fluorescence; further: nearly all actives have a fitted effect of over 20% in size
Target sequence (P02791 2-175 limits assumed): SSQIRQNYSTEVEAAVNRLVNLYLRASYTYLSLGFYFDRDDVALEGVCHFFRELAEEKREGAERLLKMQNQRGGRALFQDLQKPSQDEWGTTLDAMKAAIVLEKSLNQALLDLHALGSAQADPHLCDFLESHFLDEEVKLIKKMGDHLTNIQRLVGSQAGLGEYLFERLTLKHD
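Probe: 1-aminoanthracene (50% saturated, PBS). Protein: horse-spleen apoferritin, 10 uM. Incubation: 10 min, room temperature. Detection: 380 nm excitation, 535 nm emission. Analysis: normalized response, four-parameter Hill.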
IL2 activator: IL-2 activation | IL-2 activation reporter assay, cell-based qHTS; stimulated with anti-CD3/CD4/CD28 beads; in transgenic mouse T cells | activation, % (series mostly up to about 46 µM) | actives 0.065% (n = 360,000) | AID 652025; in the data active means activation above about 50%; inconclusive means mostly about 30% to 49%
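Screening format: compound pinned onto unstimulated transgenic mouse T cells, 60 min incubation, then anti-CD3/anti-CD4/anti-CD28 bead stimulation for 18 hours at 37 degrees C, followed by EGFP and DsRed detection.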
Of the large screens only hits and unclear results are named; the others gave an inactive call. In the library only some 1.3% were active in any assay of this set; here they are far more common. Unless noted, the call rests on the fitted dose curve; in most records, active means well fitted curve in the direction sought with a large enough effect; inconclusive means small, poorly fitted or top-dose-only effect, or another doubt; inactive means no such curve, though single readings can be large; an effect the other way counts as inactive or inconclusive.

COc1ccc(/C=N/Nc2ccccn2)cc1OC	BRCA1 expr up 10µM
CN(C)c1ncnc2c1ncn2CCn1cnc2c(N(C)C)ncnc21	none (no result: PKM2 activator, Apoferritin bind)
CCCCSc1nsc(NC(C)=O)n1	Apoferritin bind inconclusive
COc1ccc(C2OC3=C(Nc4cc(C)c(C)cc4N3)C2=O)cc1 (stereo not given)	BRCA1 expr up 2.8µM
COc1ccc(C(=O)Nc2cccc(/C(C)=N\NC(=O)c3ccoc3C)c2)cc1OC	none
CC(C)NC(=O)c1cccc2c(-c3ccc(F)c(F)c3)coc12	BRCA1 expr up 1µM (no result: PKM2 activator, Integrin act MD, Apoferritin bind)
Cn1c(-c2cccs2)nc2ccccc21	BRCA1 expr up 7.9µM
COc1ccc(Cl)cc1NC(=O)C(C)N1Cc2ccccc2C1=O (stereo not given)	none (no result: PKM2 activator, BRCA1 expr up, Integrin act MD, IL2 activator)
CCCOc1ccc(C(=O)Nc2ccccc2[N+](=O)[O-])cc1	BRCA1 expr up 3.16µM (no result: PKM2 activator, Apoferritin bind)
CCOc1ccc(/C=C/c2cc[n+](C)c3ccccc23)cc1OCC	none (no result: PKM2 activator, Integrin act MD, Apoferritin bind, IL2 activator)
CCn1ncc(/C=C/C(=O)c2ccccc2)c1C	BRCA1 expr up 11µM
Fc1ccc2[nH]c3c(NCc4ccco4)ncnc3c2c1	none (no result: PKM2 activator, Integrin act MD, Apoferritin bind, IL2 activator)
CC(=O)c1ccc(NC(=O)N2CCc3ccccc3C2)cc1	BRCA1 expr up 11µM, Apoferritin bind inconclusive
COc1ccc(O[C@H]2C=C[C@@H](c3ccccc3)O[C@@H]2CON=C(C)C)cc1	none (no result: PKM2 activator, BRCA1 expr up, Integrin act MD, IL2 activator)
CCOc1ccccc1CNC(=O)CCc1c(C)nn(-c2ccc(N3CCCC3)nn2)c1C	none (no result: PKM2 activator, BRCA1 expr up, Integrin act MD, IL2 activator)
CCCCOc1ccc(CC(=O)NOC)cc1	none (no result: PKM2 activator, Integrin act MD, Apoferritin bind, IL2 activator)
COC(=O)NC(/C(C(=O)OC)=C(\C)NCc1ccccc1)c1cccc(C)c1 (stereo not given)	none (no result: PKM2 activator, BRCA1 expr up, Integrin act MD, IL2 activator)
CC(C)(C)c1ccc(C(=O)NCC(c2cccs2)S(=O)(=O)c2ccc(F)cc2)cc1 (stereo not given)	none (no result: PKM2 activator, BRCA1 expr up, Integrin act MD, IL2 activator)
NS(=O)(=O)c1ccc(NC(=O)CSc2ccccn2)cc1	PKM2 activator 28µM
COc1ccc(CN(Cc2ccccc2)C(=O)c2ccno2)cc1COc1ccc(NC(C)=O)cc1	none (no result: PKM2 activator, Integrin act MD, Apoferritin bind, IL2 activator)
c1ccc(-c2ccc(OCCOCCn3cncn3)cc2)cc1	BRCA1 expr up 7.08µM
COc1cc2cccc(OC)c(=O)c2c(O)c1OC	BRCA1 expr up 10µM
CCC(=O)NCCc1nc2cc(NC(=O)c3cccc([N+](=O)[O-])c3)ccc2n1C	BRCA1 expr up 3.16µM, Integrin act MD inconclusive (no result: PKM2 activator)
Cc1cc2c(cc1S(=O)(=O)Nc1cccc(C#N)c1)OCC(=O)N2	none (no result: PKM2 activator, BRCA1 expr up, Integrin act MD, IL2 activator)
COc1ccc2oc(C(=O)OCC(=O)N3CCCC(C)C3)c(C)c2c1 (stereo not given)	none (no result: PKM2 activator, Apoferritin bind)
Cc1ccc(CN2CCCn3nc(C(=O)NCCc4cccc(C)c4)cc3C2=O)cc1	none (no result: PKM2 activator, BRCA1 expr up, Integrin act MD, IL2 activator)
N=C1C(c2nc3ccccc3s2)=C(O)CN1Cc1ccco1	BRCA1 expr up 7.1µM
CC(=O)c1cccc(NC(=O)N2CCc3ccccc3C2)c1	BRCA1 expr up 8.9µM, Apoferritin bind inconclusive
Cc1cc(C)c(NC(=O)c2sc3nc(C)[nH]c(=O)c3c2C)c(C)c1	none (no result: BRCA1 expr up, Integrin act MD, IL2 activator)
CC(=O)N(c1nnc(-c2ccc(C)cc2)s1)C1CCCC1	BRCA1 expr up 11.2µM, Apoferritin bind inconclusive
COc1ccc(C(=C2C(=O)Nc3ccccc32)c2ccc(OC)cc2)cc1	none (no result: PKM2 activator, BRCA1 expr up, Integrin act MD, IL2 activator)
COCc1ccc(C(=O)N(C)CC2CCCN(CCc3ccc(Cl)cc3)C2)o1 (stereo not given)	none
C=CCn1c(SCC(=O)N2CCOCC2)nc2scc(-c3ccco3)c2c1=O	PKM2 activator 14µM, Apoferritin bind inconclusive
C/C(=N\NC(=O)c1cccs1)c1ccc2c(c1)OCO2	BRCA1 expr up 8.9µM
CCOc1ccc(-n2nnc3c(=O)n(CC(=O)Nc4cc(C)on4)cnc32)cc1	PKM2 activator 16µM
COC(=O)CCn1nnc(-c2ccc(C)cc2)n1	none
Cc1cc(F)c(Nc2ncnc3cc(OCc4ccccc4)ccc23)cc1O	none (no result: PKM2 activator, BRCA1 expr up, Integrin act MD, IL2 activator)
C/C(=N\NC(=O)c1ccc2c(c1)OCO2)c1ccc(C(=O)O)s1	none
CCN(CC)c1nc(C#N)nc(N2CCOCC2)n1	none (no result: PKM2 activator, Integrin act MD, Apoferritin bind, IL2 activator)
CC(C)(C)N1C(=O)[C@H]2[C@H]3[C@H](O)[C@H](O)C/C(=N/NC(=O)OCc4ccccc4)[C@@H]3CC[C@@H]2C1=O	none (no result: PKM2 activator, BRCA1 expr up, Integrin act MD, IL2 activator)
O=[N+]([O-])c1ccc(NN=Cc2ccco2)nc1	BRCA1 expr up 10µM (no result: PKM2 activator, Apoferritin bind)
Cc1ccc2oc3nc(C)c(C(=O)O)cc3c(=O)c2c1	BRCA1 expr up 2.8µM
CCSc1nnc(NC(=O)c2csc(C)c2)s1	BRCA1 expr up 5µM
O=C(/C=C/c1ccccc1)NC(=S)Nc1ccccc1O	BRCA1 expr up inconclusive (no result: PKM2 activator)
COc1cccc(/C=N/N2CCN(c3ccc(Cl)cc3)CC2)c1OC	none (no result: PKM2 activator)
CC(=O)C(C)Oc1ccc2c3c(c(=O)oc2c1)CCCCC3 (stereo not given)	none
O=C(/C=C/c1cccs1)Nc1nncs1	none
CC(C)Cc1ccc(/C=C/C(=O)N2CCCCC2)cc1	BRCA1 expr up 13µM, Apoferritin bind inconclusive
O=C(COc1ccccc1C(=O)Nc1ccccc1)NCCCCc1ccccc1	none (no result: PKM2 activator, Integrin act MD, Apoferritin bind, IL2 activator)
O=C(CSc1nncs1)Nc1ccc2c(c1)OCCO2	Apoferritin bind inconclusive
COc1ccc2c(c1)S/C(=C\C(=O)c1ccncc1)N2C	PKM2 activator inconclusive, BRCA1 expr up 4.5µM
O=C(CNc1cccc(F)c1)N1CCc2ccccc2C1	BRCA1 expr up 7.9µM (no result: PKM2 activator)
